Records with an inconclusive call do not appear. Entries that show only a call come without a potency. Some compounds were tested as several samples or in several runs, with calls that do not always agree. The source made the active and inactive calls. Unless noted, calls come from the whole dose curve; as a rule, active = well fitted curve in the direction sought with a large enough effect in the repeat runs; inconclusive = weak or mixed curves; inactive = no such curve, though single readings can be large; an effect the other way counts as inactive or inconclusive.
What was measured:
[1] = qHTS assay to identify small molecule agonists of the RXR signaling pathway - cell viability counter screen (AID 1159529); note: nearly all actives have a fitted effect of over 50% in size; note: potency is the fitted concentration of half-maximal effect
In short: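 Steps: seed RXR-alpha-UAS-bla HEK 293T cells in assay medium containing 2% charcoal-stripped FBS; incubate 5 hr; add compounds in DMSO; incubate 16 hr at 37 C; after the bla read, add CellTiter-Glo and read luminescence at 30 min.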

[2] = qHTS assay to identify small molecule antagonists of the estrogen related receptor (ERR) signaling pathway from Tox21 library - cell viability counter screen (AID 1224834); note: nearly all actives have a fitted effect of over 30% in size; note: potency is the fitted concentration of half-maximal effect
In short: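 ERR reporter cells, 2,000 per well, rested 6 h, then exposed to compound in DMSO for 17.5 hours at 37 C. Viability read as fluorescence after 30 min with CellTiter-Fluor.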

[3] = target: Luciferin 4-monooxygenase (Photinus pyralis) (UniProt P08659); experiment: qHTS assay to identify small molecule inhibitors of firefly luciferase (AID 1224835); note: nearly all actives have a fitted effect of over 25% in size; note: potency is the fitted concentration of half-maximal effect
Luciferin 4-monooxygenase (Photinus pyralis), sequence (P08659 whole entry, looked up): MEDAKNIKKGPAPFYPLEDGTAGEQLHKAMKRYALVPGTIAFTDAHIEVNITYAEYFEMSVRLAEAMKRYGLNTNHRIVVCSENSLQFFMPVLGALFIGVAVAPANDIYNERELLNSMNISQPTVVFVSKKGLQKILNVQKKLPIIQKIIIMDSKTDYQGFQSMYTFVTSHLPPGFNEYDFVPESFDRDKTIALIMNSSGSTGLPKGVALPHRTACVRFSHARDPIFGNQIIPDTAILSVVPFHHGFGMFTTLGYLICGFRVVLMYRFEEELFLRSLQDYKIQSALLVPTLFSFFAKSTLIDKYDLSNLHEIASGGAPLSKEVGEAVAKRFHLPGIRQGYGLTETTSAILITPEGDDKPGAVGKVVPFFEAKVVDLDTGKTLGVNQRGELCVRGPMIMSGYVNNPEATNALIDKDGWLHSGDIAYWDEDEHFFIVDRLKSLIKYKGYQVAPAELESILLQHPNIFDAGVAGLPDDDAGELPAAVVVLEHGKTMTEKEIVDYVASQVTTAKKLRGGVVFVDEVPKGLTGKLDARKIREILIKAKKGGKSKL
In short: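 Biochemical qHTS: compounds run as interplate titrations against purified firefly enzyme, with D-luciferin and ATP each at its KM concentration. Light output recorded by CCD imaging.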

[4] = qHTS assay to identify small molecule agonists of the constitutive androstane receptor (CAR) signaling pathway - cell viability counter screen (AID 1224836); note: nearly all actives have a fitted effect of over 45% in size; note: potency is the fitted concentration of half-maximal effect
In short: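 Cells were seeded and incubated 4 hrs. Compounds were added across 15 concentrations together with PK11195 at 0.75 uM final. Plates were incubated 23 hrs at 37 C. CellTiter-Fluor was added and fluorescence measured.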

[5] = qHTS assay to identify small molecule antagonists of the constitutive androstane receptor (CAR) signaling pathway - cell viability counter screen (AID 1224837); note: nearly all actives have a fitted effect of over 45% in size; note: potency is the fitted concentration of half-maximal effect
In short: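 HepG2 cells stably carrying hCAR and CYP2B6-2.2kb reporter, stimulated with 50 nM CITCO and compounds at 15 concentrations for 23 h at 37 C. Viability measured by CellTiter-Fluor fluorescence.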

[6] = target: Nuclear receptor subfamily 1 group I member 3 (Homo sapiens) (UniProt Q14994); experiment: qHTS assay to identify small molecule antagonists of the constitutive androstane receptor (CAR) signaling pathway (AID 1224838); note: nearly all actives have a fitted effect of over 40% in size; note: potency is the fitted concentration of half-maximal effect
Nuclear receptor subfamily 1 group I member 3 (Homo sapiens), sequence (Q14994 whole entry, looked up): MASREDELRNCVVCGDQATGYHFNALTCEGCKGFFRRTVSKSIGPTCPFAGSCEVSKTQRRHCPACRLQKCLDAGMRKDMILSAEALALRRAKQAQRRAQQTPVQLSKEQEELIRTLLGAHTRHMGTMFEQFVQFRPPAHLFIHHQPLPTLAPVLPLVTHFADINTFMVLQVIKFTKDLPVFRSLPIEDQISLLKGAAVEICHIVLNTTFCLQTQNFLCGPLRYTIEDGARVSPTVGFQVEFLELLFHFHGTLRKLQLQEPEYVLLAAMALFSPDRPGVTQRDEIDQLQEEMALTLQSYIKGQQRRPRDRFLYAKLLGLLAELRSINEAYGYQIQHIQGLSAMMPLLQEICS
In short: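 HepG2 cells stably carrying hCAR and a CYP2B6-2.2kb luciferase reporter, seeded 4 hrs before compound (15 concentrations). Stimulated with 50 nM CITCO for 24 hr at 37 C. ONE-Glo luminescence read after 30 min at room temperature.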

[7] = target: Nuclear receptor subfamily 1 group I member 3 (Homo sapiens) (UniProt Q14994); experiment: qHTS assay to identify small molecule agonists of the constitutive androstane receptor (CAR) signaling pathway (AID 1224839); note: nearly all actives have a fitted effect of over 15% in size; note: potency is the fitted concentration of half-maximal effect
In short: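 Cells were plated and incubated 4 hrs, then dosed with compounds at 15 concentrations. PK11195 was added to 0.75 uM final. After 24 hrs at 37 C, luciferase luminescence was measured.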

[8] = qHTS assay to identify small molecule antagonists of the estrogen related receptor signaling pathway with the pleiotropic PPARgamma coactivator (PGC) from Tox21 10K library - cell viability counter screen (AID 1224840; active = well fitted cell-killing curve with a large enough effect in the repeat runs, not every such curve was filed as active; note: nearly all actives have a fitted effect of over 40% in size; note: potency is the fitted concentration of half-maximal effect)
In short: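 PGC/ERR cells (2,000/well) plated 6 h, then compound-treated for 17.5 h at 37 C. Viability measured by CellTiter-Fluor fluorescence after 30 min at 37 C, multiplexed with the pathway assay.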

[9] = qHTS assay to identify small molecule antagonists of the estrogen related receptor signaling pathway with the pleiotropic PPARgamma coactivator (PGC) from Tox21 10K library (AID 1224841; call rule not given here; note: actives are mostly falling curves and most rising ones were filed inactive; nearly all actives have a fitted effect of over 50% in size)
In short: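 PGC/ERR cell line, 2,000 cells/well, pre-incubated 6 hours at 37 C, then exposed to compounds for 18 hours at 37 C; luciferase read with One-Glo luminescence after 30 min at room temperature.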

[10] = qHTS assay to identify small molecule agonists of the estrogen related receptor signaling pathway with the pleiotropic PPARgamma coactivator (PGC) from Tox21 10K library (AID 1224842); note: nearly all actives have a fitted effect of over 15% in size
In short: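 PGC/ERR reporter cell line, 2,000 cells per well, incubated 6 h at 37 C before 23 nL compound in DMSO was added. After 18 h at 37 C, One-Glo luminescence read following 30 min at room temperature.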

[11] = qHTS assay to identify small molecule antagonists of the retinoid acid receptor (RAR) signaling pathway - cell viability counter screen (AID 1159551); note: nearly all actives have a fitted effect of over 35% in size
In short: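 C3RL4 RARE-luciferase cells, 1,000/well, incubated overnight, then dosed with compound plus 1 uM retinol (final). After 6 hr at 37 C, viability read by CellTiter-Glo ATP luminescence following 30 min at room temperature.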

[12] = qHTS assay to identify small molecule antagonists of the retinoic acid receptor (RAR) signaling pathway (AID 1159552; note: nearly all actives have a fitted effect of over 50% in size)
In short: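 Retinol at 1 uM final stimulated RARE-luciferase expression in C3RL4 cells exposed to test compounds for 6 hr at 37 C. Reduced luminescence, read 30 min after detection reagent, indicated pathway antagonism.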

[13] = target: Thyrotropin receptor (Homo sapiens) (UniProt P16473); experiment: qHTS assay to identify small molecule agonists of the thyroid stimulating hormone receptor (TSHR) signaling pathway (AID 1224843; calls by dose curve; note: nearly all actives have a fitted effect of over 45% in size)
Thyrotropin receptor (Homo sapiens), sequence (P16473 whole entry, looked up): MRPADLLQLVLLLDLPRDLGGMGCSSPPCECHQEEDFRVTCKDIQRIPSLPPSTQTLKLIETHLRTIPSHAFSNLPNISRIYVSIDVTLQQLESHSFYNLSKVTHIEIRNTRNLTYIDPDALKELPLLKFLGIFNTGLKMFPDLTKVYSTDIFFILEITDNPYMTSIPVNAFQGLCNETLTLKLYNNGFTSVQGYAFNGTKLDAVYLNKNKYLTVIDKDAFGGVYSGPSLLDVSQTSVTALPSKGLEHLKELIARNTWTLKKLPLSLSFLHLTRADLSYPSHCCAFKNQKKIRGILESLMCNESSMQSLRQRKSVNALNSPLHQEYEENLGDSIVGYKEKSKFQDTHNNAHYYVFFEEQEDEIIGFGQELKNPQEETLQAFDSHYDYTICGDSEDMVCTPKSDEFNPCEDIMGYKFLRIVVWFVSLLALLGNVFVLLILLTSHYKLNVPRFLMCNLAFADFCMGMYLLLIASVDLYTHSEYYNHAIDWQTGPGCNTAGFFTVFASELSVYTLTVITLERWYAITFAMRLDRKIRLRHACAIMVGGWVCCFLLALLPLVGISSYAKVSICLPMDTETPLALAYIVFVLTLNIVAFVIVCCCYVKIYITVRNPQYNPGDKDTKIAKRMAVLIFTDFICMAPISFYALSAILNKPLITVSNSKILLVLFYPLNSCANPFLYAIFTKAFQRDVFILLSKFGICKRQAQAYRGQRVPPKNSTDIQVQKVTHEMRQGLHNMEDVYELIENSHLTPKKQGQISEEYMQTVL
In short: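 Steps: seed 800 TSHR-HEK293 cells per well; add test compound and hold 30 min at ambient temperature; dispense cAMP-d2 then anti-cAMP cryptate; incubate 1 h at ambient; measure fluorescence intensity.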

[14] = qHTS assay to identify small molecule antagonists of the estrogen related receptor (ERR) signaling pathway - cell viability counter screen (AID 1224818)
In short: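 ERR cells, 2,000 per well, compound added after 6 h and incubated 17.5 h at 37 C. Viability read by CellTiter-Fluor fluorescence after a further 30 min at 37 C.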

[15] = qHTS assay to identify small molecule antagonists of the estrogen related receptor signaling pathway with the pleiotropic PPARgamma coactivator (PGC) cell viability counter screen (AID 1224822)
In short: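 PGC/ERR cells rested 6 h, then compound-treated 17.5 h at 37 C. CellTiter-Fluor added for 30 min at 37 C, viability measured by fluorescence intensity.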

[16] = qHTS assay to identify small molecule agonists of the retinoic acid receptor (RAR) signaling pathway (AID 1159553); details: C3RL4 RARE luciferase reporter, agonist, 6 h; activation: at 73.3 µM (top of the series) unless noted
In short: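 C3RL4 RARE-luciferase cells were seeded at 1,000/well and grown overnight at 37 C, then exposed to compounds for 6 hr at 37 C, 5% CO2. Luciferase reagent was added and luminescence was read after 30 min at room temperature.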

| SMILES | Potency [1] | Potency [2] | Potency [3] | Potency [4] | Potency [5] | Potency [6] | Potency [7] | Potency [8] | Potency [9] | Potency [10] | Potency [11] | Potency [12] | Potency [13] | outcome [14] | outcome [15] | Potency [16] |
| --- | --- | --- | --- | --- | --- | --- | --- | --- | --- | --- | --- | --- | --- | --- | --- | --- |
| Cc1ccc(C(C)(C)C)c(O)c1 | 47.4 µM (active) and inactive | inactive | inactive | inactive | inactive | 59.1 µM (active) | inactive | inactive | inactive | inactive | – | – | – | – | – | – |
| Clc1ccc(Sc2cc(Cl)c(Cl)cc2Cl)cc1 | inactive | inactive | – | inactive | inactive | inactive | inactive | inactive | – | – | inactive | inactive | inactive | – | – | – |
| CC(C)=CCO | inactive | inactive | – | inactive | inactive | – | – | inactive | inactive | inactive | inactive | – | inactive | – | – | – |
| Oc1ccc(C(c2ccc(O)cc2)C(Cl)(Cl)Cl)cc1 | inactive | – | inactive | inactive | inactive | – | – | – | – | – | inactive | – | – | – | – | – |
| O=S1(=O)CCCO1 | inactive | inactive | inactive | inactive | inactive | inactive | inactive | inactive | – | – | inactive | – | inactive | – | – | – |
| O=C(CCCN1CCC(O)(c2ccc(Cl)cc2)CC1)c1ccc(F)cc1 | 27.5 µM (active) and inactive | 61.1 µM (active) and inactive | – | 61.1 µM (active) | 54.5 µM (active) | – | – | 54.5 µM (active) and inactive | – | – | inactive | – | inactive | inactive | inactive | – |
| NC[C@H](O)c1ccc(O)c(O)c1 | inactive | inactive | inactive | inactive | inactive | – | – | inactive | – | – | inactive | – | – | inactive | inactive | – |
| c1ccc2c(c1)[nH]c1ccccc12 | – | inactive | 39.2 µM (active) and inactive | inactive | inactive | inactive | 60.1 µM (active) | inactive | – | – | inactive | inactive | – | – | – | inactive |
| CC(=O)O[C@]1(C(C)=O)CC[C@H]2[C@@H]3C=C(Cl)C4=CC(=O)CC[C@]4(C)[C@H]3CC[C@@]21C | inactive | 61 µM (active) | – | inactive | inactive | inactive | inactive | inactive | – | – | inactive | – | inactive | – | – | – |
| CC/C(=C(/CC)c1ccc(O)cc1)c1ccc(O)cc1 | inactive | 60.6 µM (active) and inactive | – | inactive | inactive | – | – | inactive | – | – | inactive | – | – | – | – | – |
| CC1=CC(C)(C)Nc2ccccc21 | – | inactive | inactive | inactive | inactive | inactive | inactive | inactive | inactive | inactive | inactive | inactive | – | – | – | inactive |
| c1ccc2ncccc2c1 | inactive | inactive | inactive | inactive | inactive | inactive | inactive | inactive | – | – | inactive | – | inactive | – | – | – |

— PubChem BioAssay (Tox21)
